Among all 63,000 compounds or so, about 1,100 (1.7%) were called active. This is one part of a sample in which actives are shown more often than they occur. Measured potencies and affinities stand elsewhere. Unmarked numbers belong to inactive results. Rule as the data show it: active = cytotoxicity above about 50%; inactive = the rest.
Assay: cytotoxicity in HPDE-C7 cells, cell-based, fluorescence, HTS (AID 430);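 also: cells exposed to compound for 48 hours before viability readout; 0% = vehicle and 100% = reference cytotoxic drug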
Conditions: HPDE-C7 pancreatic duct cells viability, at 10 µM, active compounds read high
Cc1ccc(-c2[nH]c(=O)n3ccncc23)s1 showed a cytotoxicity of -9.9%.
For O=C(Nc1ccccc1-c1nc2ccccc2o1)c1ccc2c(c1)OCCO2, the cytotoxicity was 77.2% (active).
With O=C(c1cc(-c2cccs2)on1)N1CCOCC1 the cytotoxicity was -1.4%.
O=C(Nc1cccnc1)c1cc(-c2cccs2)on1 gave a cytotoxicity of 14.1%.
In the case of COc1ccc(CN2CCC(=O)NC2=O)cc1, the cytotoxicity is reported as 6.7%.
In the case of CCOC(=O)c1c(-c2cccs2)csc1NC(=O)CCCC(=O)O, the cytotoxicity is reported as 8.6%.
For CC(C)N1C(=O)CCC1C(=O)NC1CCCC1 (stereo not drawn), the cytotoxicity was -3.8%.
For CCN(CC)C(=O)CSc1nnc(-c2ccccc2)n1N, the cytotoxicity was -1.9%.
O=C(CCNc1n[nH]c(=O)[nH]c1=O)N1CCOCC1 showed a cytotoxicity of -0.4%.
Work on COCCOC(=O)c1[nH]c2c(c1C)C(=O)C(C(=O)OC)C(C)C2 (stereo not drawn) yielded a cytotoxicity of -7.3%.
CCOc1ccccc1NC(=O)CSc1nnc(CNC(=O)c2ccco2)o1 gave a cytotoxicity of 6.4%.
For Cc1nnc(C)n1/N=C/c1cc(Br)cc(Br)c1O, the cytotoxicity was 79.9% (active).
With Cc1ccc(S(=O)(=O)NCc2ccncc2)cc1 the cytotoxicity was 3.6%.
With O=C(CCCCCN1C(=O)CCC1=O)Nc1ncn[nH]1 the cytotoxicity was -2.1%.
With CCCN1Cc2cccc(C(N)=O)c2C1=O the cytotoxicity was -14.7%.
Cc1ccc(OCC(=O)N2CCN(C3=NS(=O)(=O)c4ccccc43)CC2)cc1 showed a cytotoxicity of 0.8%.
Work on CCc1nc(N2CCN(C(=O)c3ccccc3)CC2)c(C#N)c2c1COC(C)(C)C2 yielded a cytotoxicity of -1%.
In the case of Cc1ccc(N2C(=O)C(Cl)=C(Nc3c(C)n(C)n(-c4ccccc4)c3=O)C2=O)cc1, the cytotoxicity is reported as -0.2%.
For CC(C)N1C(=O)CCC1C(=O)N1CCN(c2ccccn2)CC1 (stereo not drawn), the cytotoxicity was 9.8%.
With O=C(NCC(c1cccnc1)N1CCOCC1)c1cccs1 (stereo not drawn) the cytotoxicity was -33.1%.
O=C(CN1C(=O)c2ccccc2S1(=O)=O)N1CCN(Cc2ccc3c(c2)OCO3)CC1 gave a cytotoxicity of -4.2%.
Compound CC1CCCN(C(=O)CSc2nnc(-c3cccnc3)n2C2CCCCC2)C1 (stereo not drawn) has a cytotoxicity of -23.2%.
For Cc1cccc(-c2nc(CS(=O)CC(=O)NC3CCCC3)c(C)o2)c1 (stereo not drawn), the cytotoxicity was 10.3%.
In the case of CS(=O)(=O)N1CCc2cc(S(=O)(=O)Nc3ccc4oc5c(c4c3)CCCC5)ccc21, the cytotoxicity is reported as 80% (active).
For C/C=C(/C(=C/C)c1ccc(O)cc1)c1ccc(O)cc1, the cytotoxicity was 106% (active).
For CCc1cccc(NC(=O)Cn2cccc2)c1, the cytotoxicity was 2.1%.
Cc1cc(C(=O)Nc2nnc(C3CCCCC3)s2)cs1 showed a cytotoxicity of 6.3%.
Compound COc1ccc(NC2c3ccccc3C(=O)N2Cc2ccco2)cc1OC (stereo not drawn) has a cytotoxicity of 17.8%.
In the case of COc1cccc(C(=O)N(CN2CCCC2=O)c2ccccc2OC)c1, the cytotoxicity is reported as -0.2%.
Work on CCc1nc2ccccc2c(C(=O)OCC(=O)NCCCN2CCCC2=O)c1C yielded a cytotoxicity of -4.2%.
CCOc1ccc2c(c1)N(C(=O)CN1C(=O)CCC1=O)C(C)(C)C=C2C showed a cytotoxicity of -6.5%.
COc1cccc(CNC(=O)Cn2cccc2)c1 showed a cytotoxicity of -4.3%.
Work on O=C(OCC(=O)N1CCN(C(=O)c2ccco2)CC1)c1ccccc1C(=O)c1ccc(Cl)cc1 yielded a cytotoxicity of -5%.
For OC1(Cc2ccn[nH]2)CCCCC1, the cytotoxicity was 17.9%.
Work on C=CCn1c(NC(=O)c2ccccc2Cl)c(C#N)c2nc3ccccc3nc21 yielded a cytotoxicity of 17.3%.
Compound Cc1cc2c(c(N3CCOCC3)n1)C(=O)OC2 has a cytotoxicity of -1.9%.
Work on Cc1ccc(-c2cc(-c3ccccc3Cl)c(C#N)c(N)n2)o1 yielded a cytotoxicity of 11.3%.
Work on Cc1oc(C)c2c(=O)ccc3c(c12)OC(N)=C(C#N)C3c1ccccc1 (stereo not drawn) yielded a cytotoxicity of -51.8%.
Cc1noc(C)c1COC(=O)CCN1c2ccccc2Sc2ccccc21 showed a cytotoxicity of -8%.
In the case of Cn1c(=O)c2c(nc(SCC(=O)N3CCCc4ccccc43)n2C)n(C)c1=O, the cytotoxicity is reported as -17.3%.
For Cc1onc(-c2ccccc2Cl)c1C(=O)NCc1nc(-c2ccccc2)no1, the cytotoxicity was -4.2%.
With CCOc1ccc(-c2[nH]ncc2Oc2cccc(OC)c2)c(O)c1 the cytotoxicity was 55.5% (active).
CCCC(=O)Nc1ccc(Cl)c(NC(=O)c2ccco2)c1 gave a cytotoxicity of -1.6%.
For Cc1ccc(-c2cc(C(F)F)nc(NCc3cccnc3)n2)cc1, the cytotoxicity was 28.4%.
Work on O=C(c1cccs1)N1CCC(c2ccccc2)C1 (stereo not drawn) yielded a cytotoxicity of 5.4%.
For O=C1CCc2cc(S(=O)(=O)N3CCC(C(=O)NC4CCCC4)CC3)ccc2N1, the cytotoxicity was 0.9%.
For CCCCOC(=O)c1ccc(NC(C)=O)cc1, the cytotoxicity was -11.4%.
For O=C(C1CCN(Cc2ccc(F)cc2)CC1)N(CCO)Cc1ccccc1, the cytotoxicity was 2.8%.
Compound COC(=O)c1c(NC(=O)c2ccc(Br)o2)sc(C)c1C has a cytotoxicity of 11%.
For CCCCCOC(=O)c1ccc(NC(=O)c2ccco2)cc1, the cytotoxicity was 65.9% (active).
With COc1ccccc1NC(=O)N(Cc1ccco1)Cc1cc2cccc(C)c2[nH]c1=O the cytotoxicity was 0.1%.
COc1ccc(-c2nnc(-c3cccs3)o2)cc1OC gave a cytotoxicity of -10.3%.
Compound Cn1c(N2CCN(c3ccccn3)CC2)nc2c1c(=O)n(Cc1ccccc1Cl)c(=O)n2C has a cytotoxicity of -12.8%.
For COCCNC(=O)NC(=O)COC(=O)C12CC3CC(CC(NC(C)=O)(C3)C1)C2, the cytotoxicity was -1.4%.
In the case of Nc1nnnn1/N=C/c1cccc(Oc2ccccc2)c1, the cytotoxicity is reported as -9.6%.
For CN1CCN(Cc2c(O)ccc3c(=O)c(Oc4ccccc4Cl)c(C(F)(F)F)oc23)CC1, the cytotoxicity was -17%.
CCOc1ccc(N(CC(=O)N2CCc3ccccc32)S(=O)(=O)c2c(C)noc2C)cc1 gave a cytotoxicity of -26.9%.
With CCOC(=O)N1CCN(C/C(C)=C/c2ccccc2)CC1 the cytotoxicity was -6%.
Work on O=C(c1ccco1)N1c2ccccc2Sc2ccccc21 yielded a cytotoxicity of 4.4%.
In the case of CCOC(=O)N1CCC(NC(=O)Cn2cc3c(n2)CCC(C)C3)CC1 (stereo not drawn), the cytotoxicity is reported as 6.2%.
With NC(=O)COC(=O)c1ccc(S(=O)(=O)N2CCCCCC2)cc1 the cytotoxicity was 10.2%.
C=CCn1c(-c2cc(OC)c(OC)c(OC)c2)n[nH]c1=S showed a cytotoxicity of -1.6%.
COc1ccc(N2CCN(C(=O)CSc3ccccc3N)CC2)cc1 showed a cytotoxicity of -6.2%.
With COCCOC(=O)C(C#N)c1nc2ccccc2nc1N1CCN(Cc2ccccc2)CC1 (stereo not drawn) the cytotoxicity was 8.9%.
CCCn1c(NC(=O)c2ccccc2)nc2ccccc21 gave a cytotoxicity of -20.2%.
Work on CCSC1=C(C#N)C(c2ccccc2OC)CC(=O)N1 (stereo not drawn) yielded a cytotoxicity of -4.8%.
For CCc1c(C)nc2ncnn2c1NCCc1ccc(OC)c(OC)c1, the cytotoxicity was 4.7%.
COc1ccc(Cn2c(C)ccc2C)cc1 showed a cytotoxicity of -2%.
With OCCN1CCN(C(c2cccs2)c2ccc3cccnc3c2O)CC1 (stereo not drawn) the cytotoxicity was 79.3% (active).
CCN(CC)C(=O)N1CCC(NC(=O)Cc2ccccc2)CC1 showed a cytotoxicity of -6.6%.
For CC(C)(C)c1cc(Br)ccc1OCC(=O)Nc1ncn[nH]1, the cytotoxicity was 21.9%.
For CC(C)CSc1nc2c(c(=O)[nH]c(=O)n2C)n1CC(O)COc1cccc2ccccc12 (stereo not drawn), the cytotoxicity was 68.7% (active).
With COc1ccc(C2C(C#N)=C(SC)NC3=C2C(=O)CC(C)(C)C3)cc1 (stereo not drawn) the cytotoxicity was -11.2%.
Compound COc1cc(C(=O)Oc2c(CN3CCOCC3)cc(Cl)c3cccnc23)cc(OC)c1OC has a cytotoxicity of 29%.
Compound COc1ccc(NC(=O)CSc2nc3ccccc3c(=O)n2-c2ccc3c(c2)OCO3)c(OC)c1 has a cytotoxicity of 33.6%.
N#C/C(C(=O)c1ccccc1)=C1/CCCN1 showed a cytotoxicity of 10.8%.
CCN(CC)CCCN1C(=O)C(=O)/C(=C(/O)c2ccc(OC)c(Cl)c2)C1c1ccco1 (stereo not drawn) gave a cytotoxicity of 4.6%.
For COc1ccc(-c2coc3c(CN4CCCCC4)c(O)c(CN4CCCCC4)c(O)c3c2=O)cc1, the cytotoxicity was 53.1% (active).
In the case of Cc1ccc(C2CC(=O)Nc3cc4c(cc32)OCCO4)s1 (stereo not drawn), the cytotoxicity is reported as -4.6%.
Compound Cc1noc(C)c1S(=O)(=O)Nc1ccc(C(=O)N2CCc3ccccc3C2)cc1 has a cytotoxicity of -2.2%.
Work on Cc1ccc2[nH]c(=O)c(CNC(C)(C)C)cc2c1 yielded a cytotoxicity of 1.4%.
CCSc1nnc(NC(=O)CN(C)S(=O)(=O)c2ccc(F)cc2)s1 gave a cytotoxicity of -4.8%.
COc1ccc(NC(=O)CSC2=C(C#N)C(c3ccco3)C3=C(CCCC3=O)N2)c(OC)c1 (stereo not drawn) gave a cytotoxicity of -2.1%.
For CC(C)Cn1c(N)c(C(=O)NCC2CCCO2)c2nc3ccccc3nc21 (stereo not drawn), the cytotoxicity was 26.3%.
In the case of COc1ccc(C(=O)Oc2c(CN3CCOCC3)cc(Cl)c3cccnc23)cc1OC, the cytotoxicity is reported as 7.4%.
Work on O=C(O)CC1C(=O)NCCN1C/C=C/c1ccccc1 (stereo not drawn) yielded a cytotoxicity of -5.3%.
Cc1csc(NC(=O)CSc2nc(C)cs2)n1 showed a cytotoxicity of 3.7%.
Work on O=C(CCS(=O)(=O)c1ccc(Br)cc1)N1CCN(c2ccccc2)CC1 yielded a cytotoxicity of -1.2%.
In the case of Cn1nc(-c2ccc(Cl)cc2)c2cc(C(=O)NCCCN3CCCC3)sc21, the cytotoxicity is reported as 69.7% (active).
With C=C1[C@@H](C)C2[C@H](Cc3ccccc3)NC(=O)[C@]23OC(=O)CC[C@H](O)CCC[C@H](C)C/C=C/[C@H]3[C@@H]1O (stereo partly drawn) the cytotoxicity was 67.8% (active).
With CC(C)c1nnc(NC(=O)CCC(=O)Nc2ccc(F)cc2)s1 the cytotoxicity was 6.6%.
COc1ccc(OC(=O)c2cc3ccccc3o2)cc1 showed a cytotoxicity of -0.5%.
CSc1nc(N)nc(SCC(=O)c2ccccc2)c1C#N showed a cytotoxicity of 13.7%.
Compound Cc1ccccc1N(C)S(=O)(=O)c1ccc2[nH]cc(C(=O)NCC3CCCO3)c(=O)c2c1 (stereo not drawn) has a cytotoxicity of -13.7%.
Work on COc1ccc(-c2cn3c(n2)CCC3)cc1 yielded a cytotoxicity of 14.1%.
For O=C1CCC(=O)N1CC(=O)N1c2ccccc2Sc2ccccc21, the cytotoxicity was -7.4%.
C=CCn1c(SC(CCO)C(=O)NCc2ccco2)nc2sc3c(c2c1=O)CCC3 (stereo not drawn) gave a cytotoxicity of 6.3%.
With CCC(C)Oc1cccc(OCCCCN2C(=O)NC(C)(C)C2=O)c1 (stereo not drawn) the cytotoxicity was 8.5%.
With CCOC(=O)c1[nH]c2c(c1C)C(=O)CC(c1ccco1)C2 (stereo not drawn) the cytotoxicity was 70.2% (active).
In the case of C=CCn1cnc2c(c1=O)c1nc3ccccc3nc1n2/N=C/c1cccc(OC)c1OC, the cytotoxicity is reported as 46.6%.
Work on CN(Cc1nnc(SCC(=O)NCCc2ccccc2)n1C)S(=O)(=O)c1ccccc1 yielded a cytotoxicity of -11.2%.
For CCn1c(=N)c(C(N)=O)cc2c(=O)n3cccc(C)c3nc21, the cytotoxicity was 3.5%.
With O=C(c1ccco1)N1CCN(S(=O)(=O)c2cccs2)CC1 the cytotoxicity was -11.8%.
